The results in this text go back to PubChem BioAssay (NCI).

The panel holds about 83,000 compounds, 20% with a hit somewhere; the sample as a whole holds those more often.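 Each cell line was grown in a 96-well plate and treated with one concentration of compound for 48 hours. Values below 10 were considered active.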 Values without a mark were called inactive. The source made the active and inactive calls.

Common to all, as to test: NCI-60 one-dose screen, 48 h (100 = growth as untreated, 0 = no growth, -100 = all killed)
What all share (details): 10 µM unless noted

The subject of experiment [1] is SK-MEL-2 melanoma.
In experiment [2] the test system is EKVX NSCLC.
Experiment [3] deals with SN12C renal.
Experiment [4] deals with UO-31 renal.
Experiment [5] relates to TK-10 renal.
The subject of experiment [6] is ACHN renal.
Experiment [7] relates to A498 renal.
For experiment [8], the system named is CCRF-CEM leukemia.
The test system of experiment [9] is MOLT-4 leukemia.
The test system of experiment [10] is CAKI-1 renal.

Consider `O=C(Nc1ccc(Cl)c(C(F)(F)F)c1)c1ccc(Nc2ccc(Cl)nn2)cc1`, for which the growth in [1] is 83.3%; in [2], 55.7%; in experiment [3], 78.9%; in [4], 0.31% (active); in experiment [5], 68.1%; in experiment [6], 52.4%. The growth in [7] was 51.6%; in experiment [8] it was 44.8%; in [9] it was 43.7%.

For `NC(N)=N/N=C\c1cccc(OCc2ccccc2)c1`, the growth is 61.4% in [1]; 80.7% in experiment [2]; 86.6% in [3]; 63.9% in [4]; 78.6% in experiment [5]; 87.4% in [6]. The growth was 82.2% in [8] and 80.1% in experiment [9].

Consider `COc1c(C(=O)/C=C/c2ccc(C)o2)c(O)cc2occc12`, for which the growth was 82.2% in experiment [1]; 68.6% in experiment [2]; 82.6% in experiment [3]; 81.2% in [4]; 100% in [5]; 97.6% in experiment [6]. For the same molecule, the growth was 66.6% in experiment [7], 84.6% in experiment [8] and 64% in experiment [9].

Take `O=C1C2=C(C(=O)c3c(O)ccc(O)c31)N(c1ccc(N3CCOCC3)nc1)Cc1ccccc1O2`: the growth in experiment [1] is -42.1% (active); in experiment [2] it was -9.79% (active); in experiment [3], -85.2% (active); in experiment [4] it was -100% (active); in experiment [5], -98.7% (active); in [6] it was -100% (active). For the same molecule, the growth in [8] is -10.1% (active); in experiment [9], -24.4% (active).

On to `O=C1OC(c2ccc(-c3ccccc3)cc2)=C/C1=C/c1c(Cl)cccc1Cl`, for which the growth in experiment [1] is 105%; in experiment [2] it was 86%; in experiment [3] it was 95.3%; in [4], 81.1%; in experiment [5] it was 88%; in experiment [6] it was 105%. Moreover, the growth in experiment [7] was 93.5%; in [8] it was -14% (active); in [9] it was 97.8%.

Turning to `Cn1c(=O)c2[nH]c(Cc3ccc4c(c3)OCO4)nc2n(C)c1=O`, the growth in [1] is 122%; in experiment [2], 97.8%; in experiment [3], 95.1%; in experiment [4], 93.5%; in experiment [5], 113%; in experiment [6], 92.1%. Further, the results for the growth in [8] and in [9] were 87% and 122%, respectively.

`Oc1ccc(-c2cnc(-c3ccccc3)[nH]2)c(O)c1`: the growth in [1] is 137%; in experiment [2], 107%; in [3], 91.6%; in experiment [4], 88.7%; in experiment [5], 112%; in experiment [6] it was 109%. Besides, the growth in experiment [8] is -41.7% (active); in experiment [9], 94%.

Consider `COc1cc2c(cc1I)-c1c(cc(OC)c(OC)c1OC)CC[C@@H]2NC(C)=O`, for which the growth in experiment [1] was 18.7%; in experiment [2] it was 44.6%; in experiment [3] it was 26.2%; in experiment [4] it was 29.5%; in experiment [5], 59%; in [6], 33.2%. Besides, the growth in experiment [7] is -30.6% (active); in experiment [8], 22.4%; in [9], 24.3%.

`c1ccc(C2=Nc3ccccc3SC2)cc1`: the growth is 105% in experiment [1]; 87.3% in experiment [2]; 107% in experiment [3]; 67.8% in [4]; 105% in [5]; 95.4% in experiment [6]. Moreover, the results for the growth in experiment [8] and in experiment [9] were 86.9% and 111%, respectively.

On to `c1ccc(C(Nc2ccccn2)(c2ccccc2)c2ccccc2)cc1`, for which the growth in experiment [1] is 74.5%; in experiment [2] it was 38.1%; in experiment [3] it was 75.9%; in experiment [4], 35.4%; in experiment [5] it was 85.5%; in experiment [6], 69.3%. Besides, the growth in experiment [7] was 72%; in experiment [8], 81.2%; in experiment [9], 66.3%.

On to `CCCCn1c(-c2ccc(F)cc2)nc2cc(OC)c(OC)cc2c1=O`, for which the growth in experiment [1] is 176%; in [2], 105%; in experiment [3], 91.3%; in [4], 82.2%; in experiment [5], 75.1%; in experiment [6] it was 101%. In addition, the growth in experiment [7] was 95.7%; in [8], -46% (active); in experiment [9], 51.1%.

As to `SCc1ccc(CS)cc1`, the growth in experiment [1] is 108%; in experiment [2], 104%; in experiment [3] it was 100%; in experiment [4] it was 85.6%; in [5] it was 115%; in experiment [6] it was 102%. The growth in [8] was 98%.

For `COc1cc2nccc(Oc3ccc(NC(=O)C4(C(=O)Nc5ccc(F)cc5)CC4)cc3)c2cc1OC(=O)c1ccc(N)cc1`, the growth in [1] was 31.3%; in experiment [2] it was 25.7%; in [3], 27.6%; in experiment [4] it was 9.18% (active); in experiment [5], 72.2%; in experiment [6] it was 39.5%. For the same molecule, the growth in experiment [8] was 27.8%; in experiment [9], 3.73% (active).

With `O=C(O)c1cn(-c2ccccc2)nc1-c1ccc(O)cc1`, the growth is 103% in experiment [1]; 95.7% in experiment [2]; 98.9% in experiment [3]; 89.4% in [4]; 106% in [5]; 99.4% in experiment [6]. The growth in experiment [7] was 74.3%; in [8], 94%; in experiment [9] it was 104%.

For `O=C(NO)c1ccc(NCc2csc3ccccc23)cc1`, the growth in [1] was 84.1%; in experiment [2] it was 69.7%; in experiment [3], 59.4%; in experiment [4], 39.5%; in experiment [5], 59.1%; in experiment [6], 69.6%. The growth was 57.1% in experiment [7], 44.7% in experiment [8] and 43.1% in experiment [9].

`CC(=O)c1cccc(Nc2ncnc3ccc(NC(=O)c4ccco4)cc23)c1`: the growth in experiment [1] is 98.1%; in experiment [2], 84.8%; in experiment [3] it was 87.4%; in [4], 64.8%; in experiment [5], 99.6%; in experiment [6], 87.1%. The growth in experiment [7] was 82.4%; in experiment [8], 96.5%; in experiment [9], 77.5%.

For `COc1ccc(/C(=C\c2cc(OC)c(OC)c(OC)c2)C(=O)Nc2nc3ccc(Cl)cc3s2)cc1`, the growth was 94.8% in experiment [1]; 80.5% in [2]; 96.9% in experiment [3]; 76.4% in experiment [4]; 92.4% in [5]; 83.2% in experiment [10]. Besides, the values for the growth in experiment [7], in experiment [8] and in [9] were 97.4%, 85% and 64.4%, respectively.

For the molecule `CCOC(=O)NNc1cccc(Cl)c1`, the growth was 116% in [1]; 90.6% in [2]; 114% in experiment [3]; 120% in experiment [5]; 93.5% in experiment [6]; 90% in experiment [10]. Also, the growth in experiment [7] was 85.5%; in experiment [8] it was 103%; in experiment [9], 113%.

For the molecule `O=C(OCc1ccc2c(Br)cc(Br)c(O)c2n1)c1cc2ccccc2[nH]1`, the growth is -20.6% (active) in experiment [1]; -65.5% (active) in experiment [2]; -79.2% (active) in experiment [3]; -100% (active) in experiment [4]; -94.2% (active) in [5]; -97.6% (active) in experiment [10]. For the same molecule, the growth in [7] was -1.86% (active); in [8] it was 2.81% (active); in [9], -8.64% (active).

Take `C#CC[C@@H]1C[C@]2(C)[C@H]3CC=C4[C@H]5[C@@H](C)[C@H](C)CC[C@]5(C(=O)NCCCCN)CC[C@@]4(C)[C@]3(C)CC[C@H]2C(C)(C)[C@H]1OC(C)=O`: the growth in [1] was 101%; in experiment [2], 96%; in experiment [3] it was 73.8%; in experiment [5], 97.7%; in experiment [6] it was 89.5%; in experiment [10], 50.5%. For the same molecule, the growth in experiment [8] is 30%; in experiment [9] it was 14.9%.

As to `O=C1c2ccccc2C2N1CCC1CCc3ccccc3N12` (stereo unspecified), the growth in experiment [1] was 99.7%; in experiment [2], 104%; in [3], 94.8%; in [5], 108%; in experiment [6], 99.3%; in [10], 88.4%. Further, the growth was 75.5% in experiment [7], 105% in [8] and 101% in [9].

On to `NC(N)=N/N=C\c1ccc(OCc2ccccc2)cc1`, for which the growth in [1] was 86.6%; in experiment [2], 88.6%; in experiment [3], 79.5%; in experiment [4] it was 64.6%; in [5], 73.4%; in [6], 75.7%. In addition, the growth in experiment [8] is 72.3%; in experiment [9], 73.8%.

Take `COc1ccccc1/C=N\NC(=S)Nc1ccc(F)cc1`: the growth was 81% in experiment [1]; 75.7% in [2]; 81.1% in experiment [3]; 62.2% in experiment [4]; 97.5% in experiment [5]; 88.5% in experiment [10]. Also, the growth is 67% in experiment [7], 89.2% in experiment [8] and 57.3% in experiment [9].

For `O=C(NCCNC(=O)c1cc(S(=O)(=O)NCCc2ccccc2)c(O)c(O)c1O)c1cc(S(=O)(=O)NCCc2ccccc2)c(O)c(O)c1O`, the growth in experiment [1] is 63%; in [2], 49.9%; in experiment [3] it was 52.3%; in experiment [4], 46.5%; in experiment [5], 96.6%; in experiment [6], 68.6%. Further, the growth in experiment [8] is 45%; in [9], 56.6%.

Take `COC(=O)c1cc(Cl)cc([N+](=O)[O-])c1O`: the growth in experiment [1] is 135%; in experiment [2] it was 88.8%; in [3], 108%; in experiment [5], 118%; in experiment [6], 106%; in experiment [10] it was 92.6%. Moreover, the results for the growth in [7], in experiment [8] and in experiment [9] were 89.5%, 25.6% and 61.6%, respectively.

Consider `CCOC(C)(c1ccc(Cl)cc1)C1CCNCC1` (stereo unspecified), for which the growth in [1] was 106%; in experiment [2], 72.9%; in experiment [3] it was 100%; in [5], 96.1%; in [6], 98.4%; in experiment [10], 100%. For the same molecule, the growth in experiment [7] was 86.1%; in [8], 109%; in [9] it was 81.7%.

Consider `COc1ccc(/C(=C\c2ccc3c(c2)OCO3)C(=O)Nc2nc3ccc(F)cc3s2)cc1OC`, for which the growth in [1] was 95.7%; in [2], 103%; in experiment [3], 115%; in [5] it was 119%; in experiment [6], 97.5%; in [10], 86.5%. In addition, the growth in [7] is 98.3%; in experiment [9], 94.4%.

For the molecule `O=C(CN1CCN(c2ccccc2)CC1)N1CCN(c2nnc(-c3ccc(Cl)cc3)c(-c3ccc(Cl)cc3)n2)CC1`, the growth in [1] is 71.9%; in [2] it was 35%; in [3], 62.7%; in experiment [5], 73.4%; in experiment [6] it was 53.6%; in experiment [7] it was 62.6%. Besides, the growth was 29.4% in experiment [8] and 2% (active) in experiment [9].

For `COc1ccc(Nc2ncccc2C(=O)NCc2cn(Cc3cc(OC)cc(OC)c3)nn2)cc1`, the growth in [1] was 89.5%; in experiment [2], 92.5%; in experiment [3], 109%; in experiment [4] it was 65.7%; in experiment [5], 108%; in [10], 101%. Besides, the growth in experiment [7] was 95.8%; in experiment [9] it was 82.7%.

Regarding `CC[C@H](Nc1nc(N)nc(C2CC2)c1C#N)c1nc2cccc(NCc3ccc(C(=O)NO)cc3)c2c(=O)n1-c1ccccc1`, the growth in experiment [1] is 26.2%; in [2], 0.322% (active); in [3] it was 9.34% (active); in experiment [4], -80% (active); in [5] it was 5.55% (active); in [10] it was -44.5% (active). In addition, the growth was -8.64% (active) in experiment [7], 8.87% (active) in experiment [8] and 2.13% (active) in experiment [9].
